# This excerpt belongs to a sample that is enriched for the strongest signals.
# B1: BabA (Helicobacter pylori), O52269_HELPY (protein)
# chain: AEDDGFYMSAGYQIGEAAQMVKNTKGIQELSDNYENLSNLLTRYSTLNTLIKLSADPSAVNAARENLGASAKNLIGDTKNSPAYQAVLLAINAAVGFWNVVGYVTQCGGNANGQKSTSSTTIFNNEPGYRSTSITCSLNGHMPGYYGPMSIENFKKLNEAYQILQTALKNGLPALKENNGTVNVTYSYTCSGEGNDNCSLQTTGVTNQNNGTKTETQTIDGKSVTTTISSKVVDSQ
# How the values were obtained:
# Assay in all cases: glycan array binding signal (z-score within array); higher = stronger binding
# Settings in all cases: glycan notation: IUPAC condensed, linker removed
# [1] = molecular target: Fuc(a1-2)Gal(b1-3)GlcNAc(b1-2)Man(a1-3)[Fuc(a1-2)Gal(b1-3)GlcNAc(b1-2)Man(a1-6)]Man(b1-4)GlcNAc(b1-4)[Fuc(a1-6)]GlcNAc
# Method in brief: (§1)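 The binding signal is a Z-score computed within each array. Data were drawn from 3228 arrays in the Consortium for Functional Glycomics database, restricted to those with a known protein sequence. Scores were averaged over arrays of the same protein sequence at different concentrations or buffers, and over linkers, and negative values can be taken as non-binding.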
# [2] = molecular target: Fuc(a1-2)Gal(b1-4)Fuc(a1-3)]GlcNAc(b1-2)Man(a1-3)[Fuc(a1-2)Gal(b1-4)[Fuc(a1-3)]GlcNAc(b1-2)Man(a1-6)]Man(b1-4)GlcNAc(b1-4)GlcNAc
# Method in brief: as §1
# Fuc(a1-2)Gal(b1-4)Glc6S = molecular target: Fuc(a1-2)Gal(b1-4)Glc6S
# Method in brief: as §1
# [3] = molecular target: Fuc(a1-2)Gal(b1-4)GlcNAc(b1-3)[Fuc(a1-3)[Gal(b1-4)]GlcNAc(b1-6)]Gal(b1-4)Glc
# Method in brief: as §1
# [4] = molecular target: Fuc(a1-2)[Gal(a1-3)]Gal(b1-4)GlcNAc(b1-2)Man(a1-3)[Fuc(a1-2)[Gal(a1-3)]Gal(b1-4)GlcNAc(b1-2)Man(a1-6)]Man(b1-4)GlcNAc(b1-4)[Fuc(a1-6)]GlcNAc
# Method in brief: as §1
# [5] = molecular target: Fuc(a1-2)[GalNAc(a1-3)]Gal(b1-4)GlcNAc(b1-3)Gal(b1-4)GlcNAc(b1-3)Gal(b1-4)GlcNAc
# Method in brief: as §1
# [6] = molecular target: Fuc(a1-3)[Gal(b1-4)]GlcNAc(b1-6)[Gal(b1-3)GlcNAc(b1-3)]Gal(b1-4)Glc
# Method in brief: as §1
# [7] = molecular target: Fuc(a1-3)[GalNAc(b1-4)]GlcNAc6S
# Method in brief: as §1
# [8] = molecular target: Gal(b1-3)Gal(b1-4)GlcNAc(b1-2)Man(a1-3)[Gal(b1-3)Gal(b1-4)GlcNAc(b1-2)Man(a1-6)]Man(b1-4)GlcNAc(b1-4)GlcNAc
# Method in brief: as §1
# [9] = molecular target: Gal(b1-3)GalNAc(b1-4)[Neu5Ac(a2-3)]Gal(b1-4)Glc
# Method in brief: as §1
# [10] = molecular target: Gal(b1-3)GlcNAc(b1-3)Gal(b1-4)GlcNAc
# Method in brief: as §1
# Gal(b1-4)Glc6S = molecular target: Gal(b1-4)Glc6S
# Method in brief: as §1
# [11] = molecular target: Gal(b1-4)GlcNAc(b1-2)Man(a1-3)[Gal(b1-4)GlcNAc(b1-2)Man(a1-6)]Man(b1-4)GlcNAc(b1-4)GlcNAc
# Method in brief: as §1
# [12] = molecular target: Gal(b1-4)GlcNAc(b1-2)Man(a1-3)[Gal(b1-4)GlcNAc(b1-2)Man(a1-6)]Man(b1-4)GlcNAc(b1-4)[Fuc(a1-6)]GlcNAc
# Method in brief: as §1
# [13] = molecular target: Gal(b1-4)GlcNAc(b1-3)Gal(b1-4)Glc
# Method in brief: as §1
# [14] = molecular target: Gal(b1-4)GlcNAc(b1-3)Gal(b1-4)GlcNAc(b1-2)Man(a1-3)[Gal(b1-4)GlcNAc(b1-3)Gal(b1-4)GlcNAc(b1-2)Man(a1-6)]Man(b1-4)GlcNAc(b1-4)GlcNAc
# Method in brief: as §1
# [15] = molecular target: Gal(b1-4)GlcNAc(b1-3)Gal(b1-4)GlcNAc(b1-3)Gal(b1-4)GlcNAc(b1-2)Man(a1-3)[Gal(b1-4)GlcNAc(b1-3)Gal(b1-4)GlcNAc(b1-3)Gal(b1-4)GlcNAc(b1-2)Man(a1-6)]Man(b1-4)GlcNAc(b1-4)GlcNAc
# Method in brief: as §1
# [16] = molecular target: Gal(b1-4)GlcNAc(b1-3)Gal(b1-4)GlcNAc(b1-3)Gal(b1-4)GlcNAc(b1-2)Man(a1-3)[Gal(b1-4)GlcNAc(b1-3)Gal(b1-4)GlcNAc(b1-3)Gal(b1-4)GlcNAc(b1-2)Man(a1-6)]Man(b1-4)GlcNAc(b1-4)[Fuc(a1-6)]GlcNAc
# Method in brief: as §1
# [17] = molecular target: Gal(b1-4)GlcNAc(b1-3)Gal(b1-4)GlcNAc(b1-3)Gal(b1-4)GlcNAc(b1-2)[Gal(b1-4)GlcNAc(b1-3)Gal(b1-4)GlcNAc(b1-3)Gal(b1-4)GlcNAc(b1-6)]Man(a1-6)[Gal(b1-4)GlcNAc(b1-3)Gal(b1-4)GlcNAc(b1-3)Gal(b1-4)GlcNAc(b1-2)Man(a1-3)]Man(b1-4)GlcNAc(b1-4)[Fuc(a1-6)]GlcNAc
# Method in brief: as §1
# [18] = molecular target: Gal(b1-4)GlcNAc(b1-3)Gal(b1-4)GlcNAc(b1-3)Gal(b1-4)GlcNAc(b1-3)Gal(b1-4)GlcNAc(b1-3)Gal(b1-4)GlcNAc(b1-2)Man(a1-3)[Gal(b1-4)GlcNAc(b1-3)Gal(b1-4)GlcNAc(b1-3)Gal(b1-4)GlcNAc(b1-3)Gal(b1-4)GlcNAc(b1-3)Gal(b1-4)GlcNAc(b1-2)Man(a1-6)]Man(b1-4)GlcNAc(b1-4)GlcNAc
# Method in brief: as §1
# [19] = molecular target: Gal(b1-4)GlcNAc(b1-3)Gal(b1-4)GlcNAc(b1-3)[Gal(b1-4)GlcNAc(b1-3)Gal(b1-4)GlcNAc(b1-6)]GalNAc
# Method in brief: as §1
# [20] = molecular target: Gal(b1-4)GlcNAc(b1-6)[Gal(b1-4)GlcNAc(b1-3)]GalNAc
# Method in brief: as §1
# Gal3S4S(b1-4)GlcNAc = molecular target: Gal3S4S(b1-4)GlcNAc
# Method in brief: as §1
# Gal4S(b1-4)GlcNAc = molecular target: Gal4S(b1-4)GlcNAc
# Method in brief: as §1
# [21] = molecular target: GalNAc(a1-3)GalNAc(b1-3)Gal(a1-4)Gal(b1-4)Glc
# Method in brief: as §1
# GalNAc(b1-3)GalNAc = molecular target: GalNAc(b1-3)GalNAc
# Method in brief: as §1
# GalNAc6S(b1-4)GlcNAc = molecular target: GalNAc6S(b1-4)GlcNAc
# Method in brief: as §1
# [22] = molecular target: Glc(a1-4)Glc(a1-4)Glc(a1-4)Glc
# Method in brief: as §1
# [23] = molecular target: Glc(a1-6)Glc(a1-6)Glc(a1-6)Glc
# Method in brief: as §1
# GlcA(b1-6)Gal = molecular target: GlcA(b1-6)Gal
# Method in brief: as §1
binder,measurement,setting,value
B1,glycan array binding signal (z-score),[1],-0.237
same,glycan array binding signal (z-score),[2],3.3
same,glycan array binding signal (z-score),Fuc(a1-2)Gal(b1-4)Glc6S,0.321
same,glycan array binding signal (z-score),[3],-0.3
same,glycan array binding signal (z-score),[4],-0.046
same,glycan array binding signal (z-score),[5],-0.054
same,glycan array binding signal (z-score),[6],0.017
same,glycan array binding signal (z-score),[7],-0.664
same,glycan array binding signal (z-score),[8],0.28
same,glycan array binding signal (z-score),[9],0.035
same,glycan array binding signal (z-score),[10],-0.811
same,glycan array binding signal (z-score),Gal(b1-4)Glc6S,-0.359
same,glycan array binding signal (z-score),[11],-0.732
same,glycan array binding signal (z-score),[12],0.092
same,glycan array binding signal (z-score),[13],-0.535
same,glycan array binding signal (z-score),[14],4.08
same,glycan array binding signal (z-score),[15],4
same,glycan array binding signal (z-score),[16],2.03
same,glycan array binding signal (z-score),[17],2.31
same,glycan array binding signal (z-score),[18],3.86
same,glycan array binding signal (z-score),[19],4.39
same,glycan array binding signal (z-score),[20],-0.568
same,glycan array binding signal (z-score),Gal3S4S(b1-4)GlcNAc,0.144
same,glycan array binding signal (z-score),Gal4S(b1-4)GlcNAc,0.875
same,glycan array binding signal (z-score),[21],-0.709
same,glycan array binding signal (z-score),GalNAc(b1-3)GalNAc,-0.807
same,glycan array binding signal (z-score),GalNAc6S(b1-4)GlcNAc,-0.764
same,glycan array binding signal (z-score),[22],0.344
same,glycan array binding signal (z-score),[23],0.59
same,glycan array binding signal (z-score),GlcA(b1-6)Gal,-0.267

# From the supplement of paper PMC8728848
